High-throughput results deposited in PubChem by Broad Institute.
NFkB SMM: binds human NF-kappa-B p105 on microarray; P19838; Small molecule microarray, anti-His fluorescence binding; calls only; actives 1.3% (n = 17,000); AID 624139;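 active = spot fluorescence over background significantly raised, with a chance value under 7% in all four replicate spots of the compound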;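 note: probe protein is his-tagged human p50 processed subunit at 1 µg/ml; raw spot fluorescence signals with no normalization applied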
Target sequence (P19838 1-433 limits assumed): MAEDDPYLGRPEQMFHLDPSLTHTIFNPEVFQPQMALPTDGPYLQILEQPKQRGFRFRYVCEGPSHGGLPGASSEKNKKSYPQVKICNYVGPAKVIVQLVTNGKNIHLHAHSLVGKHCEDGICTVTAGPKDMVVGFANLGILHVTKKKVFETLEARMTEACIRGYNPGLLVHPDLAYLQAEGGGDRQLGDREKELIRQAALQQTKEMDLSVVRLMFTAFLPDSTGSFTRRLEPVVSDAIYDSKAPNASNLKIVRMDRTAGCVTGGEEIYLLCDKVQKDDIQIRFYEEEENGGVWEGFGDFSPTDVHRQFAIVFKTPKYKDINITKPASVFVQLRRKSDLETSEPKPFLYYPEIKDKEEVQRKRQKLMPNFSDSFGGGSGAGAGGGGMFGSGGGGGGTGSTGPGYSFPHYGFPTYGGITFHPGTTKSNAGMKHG
STAT3 SMM: binds human STAT3 on microarray. P40763. Small molecule microarray, His-STAT3 binding, anti-His fluorescence. calls only. actives 0.2% (n = 17,000). AID 624138;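 active = compounds whose four printed spots each show fluorescence over background unusually high for their array block, chance value under 7%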
Myc binder: binders of human c-Myc | P01106 | small molecule microarray, His-c-Myc binding, anti-His fluorescence | calls only | actives 1.5% (n = 17,000) | AID 624141;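 active = spot fluorescence over background with P-value below 7% in all four replicate spots, showing protein binding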;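 note: score is binary with 100 for all four spots passing and 0 otherwise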
mut p53 SMM: mutant p53 (human) binding | small molecule microarray binding, anti-GST fluorescence | calls only | actives 0.4% (n = 17,000) | AID 624136;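 active = compounds whose four printed spots each glow above background more than chance allows, each with a p-value under 7%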
An asterisk follows results filed as active. Rows were chosen to be rich in hits. Some 2.5% of all compounds tested hit in one or more screens of this group.

For COc1cc2c(cc1OC)CN(C(=O)[C@H]1[C@@H]3C(=O)O[C@@H](c4ccccc4)[C@@H](c4ccccc4)N3[C@@H](c3ccc(OCCO)cc3)[C@]13C(=O)Nc1ccc(C#CC4=CCCCC4)cc13)CC2 the results were NFkB SMM active, STAT3 SMM inactive, Myc binder inactive and mut p53 SMM inactive.
`Cc1c(Br)c([N+](=O)[O-])nn1CC(=O)Nc1ccc(F)cc1` gave NFkB SMM inactive, STAT3 SMM inactive, Myc binder inactive and mut p53 SMM inactive.
`CCCN(C)C[C@@H]1OCCCC[C@@H](C)Oc2ccc(NC(=O)Nc3ccc(F)cc3)cc2C(=O)N([C@H](C)CO)C[C@H]1C` gave NFkB SMM active, STAT3 SMM inactive, Myc binder inactive and mut p53 SMM inactive.
Screening COC(=O)c1c(NC(=O)c2ccc(Cn3cc(Cl)cn3)cc2)sc2c1CCC2 returned NFkB SMM inactive, STAT3 SMM inactive, Myc binder inactive and mut p53 SMM inactive.
For COc1cc2c(cc1OC)CN(C(=O)[C@@H]1[C@H]3C(=O)O[C@H](c4ccccc4)[C@H](c4ccccc4)N3[C@H](c3ccc(OCCO)cc3)[C@@]13C(=O)Nc1ccccc13)CC2 the results were NFkB SMM inactive, STAT3 SMM inactive, Myc binder inactive and mut p53 SMM inactive.
For Cn1nc(CC(=O)Nc2ccc(Oc3ccccc3)cc2)c2ccccc2c1=O the results were NFkB SMM inactive, STAT3 SMM inactive, Myc binder inactive and mut p53 SMM inactive.
Screening Cc1cc(Cl)ccc1OC(C)C(=O)Nc1ccc(C(=O)Nc2ccccc2C(=O)O)cc1 (stereo unspecified) returned NFkB SMM inactive, STAT3 SMM inactive, Myc binder active and mut p53 SMM inactive.
`C[C@@H]1CN([C@@H](C)CO)C(=O)c2cccc(NC(=O)Nc3cccc4ccccc34)c2O[C@H]1CN(C)C(=O)Nc1ccc(C(F)(F)F)cc1` gave NFkB SMM active, STAT3 SMM inactive, Myc binder inactive and mut p53 SMM inactive.
Screening C[C@H]1CN([C@@H](C)CO)C(=O)c2cccc(NC(=O)NC3CCCCC3)c2O[C@@H]1CN(C)C(=O)Nc1ccc(F)cc1 returned NFkB SMM inactive, STAT3 SMM inactive, Myc binder inactive and mut p53 SMM inactive.
Screening Cc1ccc(C(=O)O)cc1NC(=O)COc1ccc(I)cc1 returned NFkB SMM inactive, STAT3 SMM inactive, Myc binder inactive and mut p53 SMM inactive.
Screening CC1OC(OCC2(C)C=C3C4CCC5C6(C)CCC(O)C(C)(COC7OC(CO)C(O)C(O)C7O)C6CCC5(C)C4(C)CCC3(C(=O)O)CC2)C(O)C(O)C1O (stereo unspecified) returned NFkB SMM inactive, STAT3 SMM inactive, Myc binder inactive and mut p53 SMM inactive.
Screening NC(=O)[C@@H]1[C@H]2C(=O)O[C@H](c3ccccc3)[C@H](c3ccccc3)N2[C@H](c2ccc(OCCO)cc2)[C@@]12C(=O)Nc1ccc(C#CC3(O)CCCCCC3)cc12 returned NFkB SMM inactive, STAT3 SMM inactive, Myc binder inactive and mut p53 SMM inactive.
For C[C@@H]1CCCCO[C@@H](CN(C)C(=O)Nc2cccc3ccccc23)[C@H](C)CN([C@@H](C)CO)C(=O)c2cc(NC(=O)c3ccncc3)ccc2O1 the results were NFkB SMM active, STAT3 SMM inactive, Myc binder active and mut p53 SMM inactive.
For C[C@@H]1CN([C@@H](C)CO)C(=O)c2cc(NC(=O)c3ccncc3)ccc2O[C@@H](C)CCCCO[C@@H]1CN(C)C(=O)Nc1ccccc1 the results were NFkB SMM inactive, STAT3 SMM inactive, Myc binder inactive and mut p53 SMM inactive.
Screening Cc1cc(=O)[nH]c(SCCOc2c(C)ccc(C)c2Cl)n1 returned NFkB SMM inactive, STAT3 SMM inactive, Myc binder inactive and mut p53 SMM inactive.
C[C@H](CO)N1C[C@H](C)[C@H](CN(C)S(=O)(=O)c2ccccc2)Oc2ncc(C#Cc3ccc(C(F)(F)F)cc3)cc2C1=O was read as NFkB SMM inactive, STAT3 SMM inactive, Myc binder active and mut p53 SMM inactive.
Screening C[C@H](CO)N1C[C@H](C)[C@@H](CN(C)Cc2ccc(C(F)(F)F)cc2)OCc2cnnn2CCCC1=O returned NFkB SMM active, STAT3 SMM inactive, Myc binder active and mut p53 SMM inactive.
For COc1ccccc1CN1CCN(Cc2cccnc2)CC1 the results were NFkB SMM inactive, STAT3 SMM inactive, Myc binder active and mut p53 SMM inactive.
CCCN(C)C[C@@H]1OCCCC[C@@H](C)Oc2ccc(NC(=O)Nc3cccc4ccccc34)cc2C(=O)N([C@H](C)CO)C[C@@H]1C was read as NFkB SMM active, STAT3 SMM inactive, Myc binder active and mut p53 SMM inactive.
Screening COc1cc(OC)c(OC)cc1CN1CCN(Cc2ccccn2)CC1 returned NFkB SMM inactive, STAT3 SMM inactive, Myc binder active and mut p53 SMM inactive.
`C[C@H]1CN([C@@H](C)CO)C(=O)c2cccc(NC(=O)Nc3ccc(C(F)(F)F)cc3)c2O[C@@H]1CN(C)C(=O)NC1CCCCC1` gave NFkB SMM inactive, STAT3 SMM active, Myc binder inactive and mut p53 SMM inactive.
For NC(=O)NCC#Cc1ccc2c(c1)[C@]1(C(=O)N2)[C@H](C(=O)N2CCCCCCC2)[C@H]2C(=O)O[C@H](c3ccccc3)[C@H](c3ccccc3)N2[C@@H]1c1ccc(O)cc1 the results were NFkB SMM inactive, STAT3 SMM inactive, Myc binder active and mut p53 SMM active.
For CC(C)NC(=O)Nc1cccc2c1O[C@@H](CN(C)Cc1ccc(C(F)(F)F)cc1)[C@H](C)CN([C@@H](C)CO)C2=O the results were NFkB SMM active, STAT3 SMM inactive, Myc binder active and mut p53 SMM inactive.
For COc1ccc(-c2nn(-c3ccccc3)cc2C2NC(=O)NC(C)=C2C(=O)OCc2ccccc2)cc1 (stereo unspecified) the results were NFkB SMM inactive, STAT3 SMM inactive, Myc binder inactive and mut p53 SMM inactive.
`Cc1ccc(NC(=O)CNS(=O)(=O)c2ccccc2)cc1Cl` gave NFkB SMM inactive, STAT3 SMM inactive, Myc binder inactive and mut p53 SMM inactive.
Screening COc1ccc(OCC(=O)Nc2ccccc2-c2nc3ccccc3s2)cc1 returned NFkB SMM inactive, STAT3 SMM inactive, Myc binder inactive and mut p53 SMM inactive.
`CS(=O)(=O)N(CC(=O)Nc1ccccc1C(F)(F)F)c1ccccc1Br` gave NFkB SMM inactive, STAT3 SMM inactive, Myc binder inactive and mut p53 SMM inactive.
